In the library only some 17% were active in any assay of this set; here they are far more common.
DT40 TDP1 CPT: DT40-hTDP1 cell growth loss with CPT; 12% of 420,000 active; chicken DT40 Tdp1-/-;hTDP1 cells + 20 nM CPT, ATP luminescence, 48 h; AID 686979; Potency, µM (top dose mostly 46.2 µM), inactives show at the highest dose activity change, negative = growth inhibition, usual class: inhibitors; also: % is scaled to controls: 0 for no effect and ±100 for the full control effect; nearly all actives have a fitted effect of over 55% in size
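Cell growth measured by CellTiter-Glo luminescence after a minimum 48 h, 37 C compound exposure with 20 nM CPT in Tdp1-knockout DT40 cells stably expressing hTDP1, seeded 400/well; qHTS titration format.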
TDP1 cell noCPT: qHTS for Inhibitors of human tyrosyl-DNA phosphodiesterase 1 (TDP1): qHTS in cells in absence of CPT. DT40 Tdp1-/- hTDP1 cells, no CPT, ATP luminescence, 48 h. Potency, µM (top dose mostly 46.2 µM), inactives show at the highest dose activity change, negative = growth inhibition, usual class: inhibitors. 15% of 420,000 active; also: % is scaled to controls: 0 for no effect and ±100 for the full control effect; nearly all actives have a fitted effect of over 55% in size
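No-CPT arm: Tdp1-/-;hTDP1 DT40 cells (400/well) plus compounds, incubated ≥48 hr at 37 °C. Readout CellTiter-Glo luminescence.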
ClpP mod: qHTS Assay for Activators of ClpP; Potency, µM (top dose mostly 57.5 µM), without a hit: at the highest dose activity change, negative = active; ATP-dependent Clp protease proteolytic subunit (Bacillus subtilis (strain 168)), P80244; purified B. subtilis ClpP, FRET peptide cleavage, 20 min; 1.9% of 340,000 active; active = well fitted falling curve with a large enough effect; inconclusive = small, poorly fitted or top-dose-only effect; inactive = no such curve, though single readings can be large or run the other way; also: the source files actives as falling curves though it sought activators and does not explain the sign; nearly all actives have a fitted effect of over 65% in size
Target sequence (P80244 whole entry, looked up): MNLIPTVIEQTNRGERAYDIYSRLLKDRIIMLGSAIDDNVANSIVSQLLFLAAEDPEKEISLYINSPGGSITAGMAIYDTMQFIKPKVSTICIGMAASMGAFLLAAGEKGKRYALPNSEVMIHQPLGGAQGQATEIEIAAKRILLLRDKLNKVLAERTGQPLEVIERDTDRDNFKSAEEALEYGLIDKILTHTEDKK
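ClpP 10 microg/mL final, pH 8 Tris/KCl buffer with BSA, glycerol, Tween-20; compound pinned in; FRET-FV substrate; RT 20 min; Ex320/Em430; ΔFRET vs ADEP 5.8 microM, DMSO, no enzyme.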
TDP1 block: TDP1 (human) enzyme inhibition; AID 485290; Q9NUW8; recombinant TDP1, AlphaScreen DNA substrate cleavage; Potency, µM (series often up to 130 µM), for the others: top-dose activity change, negative = inhibition, most hits filed as inhibitors; 0.28% of 350,000 active; also: % is scaled to controls: 0 for no effect and ±100 for the full control effect; nearly all actives have a fitted effect of over 40% in size
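Signal: AlphaScreen proximity between streptavidin donor and anti-FITC acceptor beads on intact substrate. Reaction: Tdp1 1 nM, substrate 15 nM final, 5 min RT after 15 min compound preincubation.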
Numbers without * were called inactive; [ ] = remark or other dose. Unless noted, calls follow the shape of the dose curve; as a rule, active = well fitted curve in the direction sought with a large enough effect; inconclusive = small, poorly fitted or top-dose-only effect, or another doubt; inactive = no such curve, though single readings can be large; an effect the other way counts as inactive or inconclusive. Potency is read from the fitted curve at half-maximal effect.

CCOC(=O)N1CCC(N2CCCC(C(=O)c3cc(C)c(OC)c(C)c3)C2)CC1 (centres undefined) was read as DT40 TDP1 CPT -20%, TDP1 cell noCPT -27%, ClpP mod 2% and TDP1 block 2%.
`O=C(CNC(=O)c1ccc(F)cc1)NCc1ccc(S(=O)(=O)N2CCOCC2)cc1` gave DT40 TDP1 CPT -1%, TDP1 cell noCPT -15%, ClpP mod 0% and TDP1 block 0%.
`CCOC(=O)N/N=C1/C[C@@H](O)[C@@H](O)[C@@H]2[C@@H]3C(=O)N(Cc4ccccc4)C(=O)[C@H]3CC[C@H]12` gave TDP1 block 4%[21 µM].
OCCN1CCN(c2ncnc3sc4c(c23)CCCC4)CC1 was read as DT40 TDP1 CPT inconclusive, TDP1 cell noCPT inconclusive and ClpP mod -1%.
COc1ccc(-c2cc(C(F)(F)F)n3nc(C(=O)NCC45CC6CC(CC(C6)C4)C5)cc3n2)cc1 was read as ClpP mod -13% and TDP1 block -6%.
CCCCCCCOc1ccc(CC(=O)NO)cc1 was read as DT40 TDP1 CPT 10µM*, TDP1 cell noCPT 10µM* and ClpP mod -5%.
Screening COc1cc(Br)cc(CNc2ccc(F)c([N+](=O)[O-])c2)c1O returned DT40 TDP1 CPT inconclusive, TDP1 cell noCPT inconclusive and TDP1 block -4%.
For CC1(C)CC(=O)C=C(c2ccc(-c3ccccc3)cc2)C1=O the results were DT40 TDP1 CPT inconclusive, TDP1 cell noCPT 26µM* and ClpP mod -2%.
`O=C(O)CCC(=O)Nc1cc(C(F)(F)F)cc(C(F)(F)F)c1` gave DT40 TDP1 CPT 3%, TDP1 cell noCPT -12%, ClpP mod -8% and TDP1 block 6%.
Screening COc1ccc(Nc2nc(NN)nc(Nc3ccc(OC)cc3)n2)cc1 returned DT40 TDP1 CPT inconclusive, TDP1 cell noCPT 13µM* and ClpP mod 1%.
Screening Nc1nn(-c2ccccc2)nc1C(=O)OCc1ccc(Cl)cc1 returned DT40 TDP1 CPT 0%, TDP1 cell noCPT 1%, ClpP mod 4% and TDP1 block -15%.
`Cc1noc(C)c1C(=O)N1CCC1(C)C(=O)NS(=O)(=O)c1ccc(F)cc1F` (centres undefined) gave DT40 TDP1 CPT 4%, TDP1 cell noCPT 0% and ClpP mod 1%.
For Cc1ccc(S(=O)(=O)Nc2csc(C)c2C(=O)O)cc1 the results were DT40 TDP1 CPT 10% and TDP1 cell noCPT 5%.
For Cc1cc(C)c(NC(=O)CN(C)S(=O)(=O)c2ccc3c(c2)CCC(=O)N3)c(C)c1 the results were DT40 TDP1 CPT -13%, TDP1 cell noCPT -24%, ClpP mod 1% and TDP1 block 0%.
For Cc1cc(C)nc(SCc2nnc(SCC#N)n2-c2cccc(Cl)c2)n1 the results were DT40 TDP1 CPT inconclusive, TDP1 cell noCPT 21µM*, ClpP mod -1% and TDP1 block 7%.
COc1cccc(-c2noc(C3CCCN(C(=O)CC(C)(C)C)C3)n2)c1 (centres undefined) was read as DT40 TDP1 CPT 16µM*, TDP1 cell noCPT inconclusive, ClpP mod 1% and TDP1 block 0%.
`CCOC(=O)c1ccc(NC(=O)CC2COc3ccccc3O2)cc1` (centres undefined) gave DT40 TDP1 CPT 3%, TDP1 cell noCPT 1µM*, ClpP mod -2% and TDP1 block -1%.
Screening O=C(Nc1cccc(Cl)c1)Nc1nccs1 returned DT40 TDP1 CPT inconclusive, TDP1 cell noCPT 16µM*, ClpP mod -4% and TDP1 block 3%.
For COc1cccc(C(=O)C2CCCN(C(=O)c3ccc(C#CC(C)(C)O)cc3)C2)c1 (centres undefined) the results were DT40 TDP1 CPT 18µM*, TDP1 cell noCPT 15µM*, ClpP mod -2% and TDP1 block -1%.
For CC1=CC(C)(C)NC(=S)N1c1ccc(C)cc1C the results were DT40 TDP1 CPT inconclusive, TDP1 cell noCPT inconclusive, ClpP mod -3% and TDP1 block 2%.
For CC(=O)Oc1ccc(/C=C2/CCc3ccccc3C2=O)cc1 the results were DT40 TDP1 CPT inconclusive, TDP1 cell noCPT inconclusive, ClpP mod 0% and TDP1 block -5%.
`CC(C)c1c(C(=O)N(C)CC2CCCN(C)C2)cnn1-c1nccc(-c2cccs2)n1` (centres undefined) gave DT40 TDP1 CPT inconclusive and TDP1 cell noCPT -18%.
For Clc1ccc2[nH]cc(-c3nnnn3-c3ccccc3)c2c1 the results were DT40 TDP1 CPT 21µM*, TDP1 cell noCPT inconclusive, ClpP mod -5% and TDP1 block 6%.
`CC(C)(CC(=O)O)CC(=O)N1CCN(c2nc3ccc(Cl)cc3s2)CC1` gave DT40 TDP1 CPT -16%, TDP1 cell noCPT 11% and ClpP mod 1%.
CCOc1ccc(C2=NC(c3ccc(OC)cc3)=Nc3ccc(Cl)cc3N2)cc1 was read as DT40 TDP1 CPT inconclusive, TDP1 cell noCPT 21µM*, ClpP mod -2% and TDP1 block 5%.
For Cc1ccc(S(=O)(=O)N2CCN(C(=O)COC(=O)/C=C/c3ccc(OC(F)F)cc3)CC2)cc1 the results were DT40 TDP1 CPT inconclusive, TDP1 cell noCPT 21µM* and ClpP mod -3%.
Screening Cc1ccc(NC(=O)Cn2c(C)cc(C)c(C#N)c2=O)cc1 returned DT40 TDP1 CPT 3%, TDP1 cell noCPT -23%, ClpP mod -16% and TDP1 block -4%.
O=C(COC(=O)CNC(=O)C1CCCCC1)Nc1cc(C(F)(F)F)ccc1Cl was read as TDP1 block 0%.
For OCc1nc2nc(Cl)c(Cl)nc2[nH]1 the results were DT40 TDP1 CPT -1%, TDP1 cell noCPT -1%, ClpP mod 4% and TDP1 block 1%.
`COC(=O)Cn1c2ccc(F)cc2c2nc(C)sc21` gave DT40 TDP1 CPT 0%, TDP1 cell noCPT 0%, ClpP mod -2% and TDP1 block 4%.
Cc1nc(Oc2ccc(F)cc2Cl)c2oc3ccccc3c2n1 was read as DT40 TDP1 CPT inconclusive, TDP1 cell noCPT inconclusive, ClpP mod -3% and TDP1 block 4%.
`COC(=O)c1ccc2nc(-c3ccc(F)cc3)c(Cc3ccccc3OC)n2c1` gave DT40 TDP1 CPT 21µM*, TDP1 cell noCPT 18µM* and ClpP mod 5%.
`CCCCCCCCCCCCC/C=C/[C@@H](O)[C@@H](N)COP(=O)(O)O` gave TDP1 block 7%.
`CCCCON1C(=O)c2cccc3cccc(c23)C1=O` gave DT40 TDP1 CPT 12%, TDP1 cell noCPT inconclusive, ClpP mod 4% and TDP1 block 35µM*.
